The sample as a whole holds a higher share of hits than the screen did.
NOMO-1 viab = NOMO-1 AML cell viability reduction, primary screen, STK33 inhibitor project, CellTiter-Glo luminescence | NOMO-1 AML viability, 72 h | inhibition, % (test concentration not listed) | actives 7.5% (n = 37,000) | AID 2330, 2010; in the data active = inhibition above about 80%; inconclusive = no clear call, values can overlap the other calls
mut p53 react = mutant p53 pathway re-activators, primary screen, cell-based, SW480, luciferase, single point, HTS. activation, % at 9.98 µM. actives 1.5% (n = 28,000). SW480 PUMA-promoter luciferase, p53 mutant reactivation; in the data active = activation above about 52%; inconclusive = no clear call, values can overlap the other calls
STK33 kin inh = STK33 kinase inhibitors, primary screen, biochemical, luminescence, ADP-Glo, MBP substrate; Serine/threonine-protein kinase 33 (Homo sapiens), Q9BYT3; inhibition, % at 12.5 µM; actives 0.44% (n = 27,000); in the data active = inhibition above about 20%; inconclusive = no clear call, values can overlap the other calls
Target sequence (Q9BYT3 whole entry, looked up): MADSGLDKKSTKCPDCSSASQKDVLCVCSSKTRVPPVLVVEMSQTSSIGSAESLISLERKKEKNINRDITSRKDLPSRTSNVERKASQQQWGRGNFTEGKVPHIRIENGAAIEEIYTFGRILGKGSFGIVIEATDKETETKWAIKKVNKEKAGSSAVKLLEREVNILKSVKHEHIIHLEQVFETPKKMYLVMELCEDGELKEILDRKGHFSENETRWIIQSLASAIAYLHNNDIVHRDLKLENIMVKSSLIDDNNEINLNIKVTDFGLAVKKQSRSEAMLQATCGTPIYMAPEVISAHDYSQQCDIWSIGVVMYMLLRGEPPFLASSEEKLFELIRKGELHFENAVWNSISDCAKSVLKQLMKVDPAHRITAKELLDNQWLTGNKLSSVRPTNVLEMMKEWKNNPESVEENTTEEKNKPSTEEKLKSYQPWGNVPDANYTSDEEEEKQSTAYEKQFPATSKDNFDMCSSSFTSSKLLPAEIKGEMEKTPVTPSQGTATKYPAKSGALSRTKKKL
ID4 SMM = binders of human ID4 protein, primary screen, biochemical, small molecule microarray, single point; DNA-binding protein inhibitor ID-4 (Homo sapiens), P47928; Flag-ID4 binding, fluorescence F/B; calls only; actives 1.2% (n = 31,000); AID 624137, 2012; call rule not given here;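 also: a binder raises fluorescence above local background on the spot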
* = called active by the depositor; i = inactive; ? = inconclusive; . = no result shown; + = active, no number.

SMILES	NOMO-1 viab	mut p53 react	STK33 kin inh	ID4 SMM
COc1cc(C)c2c(=O)cc(-c3ccccc3)oc2c1	-12	85*	1	i
COc1ccc(CCNC(=S)n2cc(C)cn2)cc1OC	111*	12	-2	i
COc1ccc(NC(=O)N(C)C[C@@H]2Oc3c(NS(=O)(=O)c4ccc(Cl)cc4)cccc3C(=O)N([C@H](C)CO)C[C@H]2C)cc1	-2	12	.	.
C[C@H]1CN([C@@H](C)CO)C(=O)c2cc(N(C)C)ccc2O[C@H]1CN(C)C(=O)Nc1ccccc1	11	.	-1	i
C1=Cc2nonc2C2C=C(c3ccccc3)N=C12 (stereo unspecified)	92*	.	.	.
COc1ccccc1CCNC(=O)c1ccoc1C	10	46	-2	i
O=C1/C(=C/c2c[nH]c3ccccc23)CSc2ccccc21	113*	.	.	.
C[C@H](CO)N1C[C@H](C)[C@H](CN(C)Cc2ccccc2)Oc2ccc(NC(=O)Nc3cccc4ccccc34)cc2CC1=O	18	.	0	.
C[C@H]1CCCCO[C@@H](CN(C)C(=O)Nc2cccc3ccccc23)[C@@H](C)CN([C@@H](C)CO)C(=O)c2cc(NC(=O)c3ccncc3)ccc2O1	.	-20	.	i
COc1ccccc1NC(=O)c1ccc(OCC(=O)Nc2cc(Cl)cc(Cl)c2)cc1	86*	-34	-1	i
CC(=O)Nc1ccc(C(=O)Nc2ccc(OCC(=O)O)cc2)cc1	-4	-4	1	i
Cc1ccc(S(=O)(=O)Nc2cccc3c2O[C@@H](CN(C)Cc2ccc(C(=O)Nc4ccccc4N)cc2)[C@@H](C)CN([C@@H](C)CO)C3=O)cc1	134*	.	.	.
O=c1c(O[C@@H]2O[C@H](CO[C@@H]3O[C@H](CO)[C@@H](O)[C@H](O)[C@H]3O)[C@@H](O)[C@H](O)[C@H]2O)c(-c2ccc(O)cc2)oc2cc(O)cc(O)c12	.	-74	-1	.
C[C@@H]1CCCCO[C@@H](CN(C)Cc2ccncc2)[C@H](C)CN([C@H](C)CO)C(=O)c2cc(NC(=O)Nc3ccccc3)ccc2O1	.	-10	.	+
O=C(c1ccccc1)N(C(=O)c1ccccc1)C(=O)c1ccccc1	24	.	.	.
CCOc1cc(S(=O)(=O)n2nnc3ccccc32)ccc1F	8	0	2	i
CC(=O)N1CCc2nc(SCC(=O)Nc3cccc(C#N)c3)c(C#N)c(C(F)(F)F)c2C1	-8	11	1	i
CCOC(=O)Cc1[nH]nc2c1C(C1CC=CCC1)C(C#N)=C(N)O2 (stereo unspecified)	114*	9	4	i
CCc1nc2c(cnn2-c2ccccc2)c(=O)n1CCc1ccccc1	113*	.	.	.
C[C@@H]1CN([C@@H](C)CO)C(=O)c2cccc(NC(=O)Nc3ccccc3)c2O[C@H]1CN(C)Cc1ccc2c(c1)OCO2	89*	.	.	.
C[C@H]1CN([C@@H](C)CO)C(=O)c2cc(NC(=O)CCCN(C)C)ccc2O[C@@H]1CN(C)CC1CC1	-1	.	.	.
Cc1ccc(S(=O)(=O)Nc2ccc3c(c2)C(=O)N([C@H](C)CO)C[C@@H](C)[C@@H](CN(C)Cc2ccc(-c4ccccc4)cc2)O3)cc1	122*	.	.	.
C[C@H]1CN([C@@H](C)CO)C(=O)c2cccc(NC(=O)C3CCCCC3)c2O[C@H]1CN(C)S(=O)(=O)c1ccc(Cl)cc1	9	.	.	.
C[C@@H]1CN([C@@H](C)CO)C(=O)c2cc(NS(=O)(=O)c3cccs3)ccc2O[C@@H]1CN(C)Cc1ccc(-c2ccccc2)cc1	91*	1	2	i
C[C@@H]1CN([C@H](C)CO)C(=O)c2cccc(NC(=O)C3CCCCC3)c2O[C@@H]1CN(C)S(=O)(=O)c1cn(C)cn1	10	.	.	.
SMILES	NOMO-1 viab	mut p53 react	STK33 kin inh	ID4 SMM
Cc1ccc(S(=O)(=O)N(C)C[C@@H]2Oc3ccc(NC(=O)Nc4ccc(C(F)(F)F)cc4)cc3C(=O)N([C@@H](C)CO)C[C@@H]2C)cc1	83*	.	3	.
C[C@@H]1CN([C@@H](C)CO)C(=O)Cc2cc(NS(=O)(=O)c3ccccc3)ccc2O[C@H]1CN(C)C(=O)Nc1ccccc1	.	6	.	+
COc1ccccc1NC(=O)CSc1nc(-c2ccc(Cl)cc2)cc(C(F)(F)F)n1	?	-6	-1	i
COc1cc(O)c(Cc2ccccc2O)c(O)c1C(=O)CCc1ccccc1	114*	-42	-5	i
Cc1noc(C)c1S(=O)(=O)Nc1cccc2c1O[C@@H](CN(C)S(=O)(=O)c1ccc(Cl)cc1)[C@@H](C)CN([C@H](C)CO)C2=O	15	.	.	.
COc1ccc(S(=O)(=O)N(C)C[C@H]2Oc3ccc(NC(=O)Nc4ccc(F)cc4)cc3C(=O)N([C@@H](C)CO)C[C@@H]2C)cc1	3	.	.	.
C[C@H]1CN([C@@H](C)CO)C(=O)c2cccc(NC(=O)Nc3ccc(F)cc3)c2O[C@H]1CN(C)Cc1ccc(Cl)c(Cl)c1	41	.	.	.
COc1ccc(S(=O)(=O)Nc2ccc3c(c2)C(=O)N([C@@H](C)CO)C[C@@H](C)[C@H](CN(C)Cc2ccc(-c4ccccc4)cc2)O3)cc1	122*	.	.	.
COCCNC(=O)c1ccccc1NC(=O)Nc1ccc(Cl)cc1	-2	61*	-4	i
COc1ccc(NC(=O)Nc2ccc3c(c2)C(=O)N([C@H](C)CO)C[C@H](C)[C@@H](CN(C)C(=O)Nc2c(C)noc2C)OCCCC[C@@H](C)O3)cc1	-2	.	1	.
C/C=C/c1cnc2c(c1)C(=O)N([C@@H](C)CO)C[C@H](C)[C@H](CN(C)C(=O)C1CC1)O2	.	.	.	i
COc1cc(-c2oc3cc(O)cc(O)c3c(=O)c2O)ccc1O	26	.	52*	i
COc1cc(COc2cc(N)c(Cl)cc2C(=O)CCC2CCN(CCNS(C)(=O)=O)CC2)cc(OC)c1	143*	.	0	i
Cc1ccc(O)c(C2=Nc3ccccc3N=C(C(F)(F)F)C2)c1	89*	.	?	.
C[C@H]1CN([C@@H](C)CO)C(=O)c2cccc(NC(=O)NC3CCCCC3)c2O[C@H]1CN(C)Cc1ccc(C(=O)Nc2ccccc2N)cc1	129*	.	.	.
C[C@@H]1CN([C@H](C)CO)C(=O)Cc2cc(NC(=O)CCCCCC(=O)Nc3ccccc3N)ccc2O[C@@H]1CN(C)Cc1ccc(Oc2ccccc2)cc1	128*	.	.	.
C[C@H]1CN([C@@H](C)CO)C(=O)Cc2cc(NC(=O)CCCCCC(=O)Nc3ccccc3N)ccc2O[C@@H]1CN(C)Cc1ccc(Oc2ccccc2)cc1	122*	.	.	.
c1csc(-c2nn3c(C4COc5ccccc5O4)nnc3s2)c1 (stereo unspecified)	4	68*	0	i
C[C@@H]1CN([C@@H](C)CO)C(=O)Cc2cc(NS(=O)(=O)c3ccc(Cl)cc3)ccc2O[C@@H]1CN(C)CC1CCCCC1	102*	-2	1	i
O=C(CC(=O)c1ccccc1)c1ccccc1	24	97*	-2	i
C[C@@H]1CN([C@H](C)CO)C(=O)Cc2cc(NS(=O)(=O)c3cccs3)ccc2O[C@@H]1CN(C)Cc1ccc(C(=O)Nc2ccccc2N)cc1	116*	.	.	.
Cc1cc(C)cc(NC(=O)CN2CCC(C(N)=O)(N3CCCCC3)CC2)c1	1	-13	-1	i

Compound activity as filed in PubChem BioAssay.
